# Laboratory results from ChEMBL document CHEMBL5724796, “Tm Shift (DSF) assay results for EUbOPEN Chemogenomics Library” (2024).
# Residues, ends and D or L forms follow the SMILES beside them. *: point of attachment. Cbz = O=C(OCc1ccccc1)*; CH2F = FC*
# What was measured:
# Settings in all cases: Compound concentration 20.0 uM
# [1] = molecular target: Tyrosine-protein kinase ABL1 (Homo sapiens) (UniProt P00519)
# [2] = molecular target: Bromodomain-containing protein 4 (Homo sapiens) (UniProt O60885)
# [3] = molecular target: Cyclin-dependent kinase 2 (Homo sapiens) (UniProt P24941)
# [4] = molecular target: Casein kinase I isoform delta (Homo sapiens) (UniProt P48730)
# Sequence of Casein kinase I isoform delta (Homo sapiens) (P48730 whole entry, looked up, canonical isoform): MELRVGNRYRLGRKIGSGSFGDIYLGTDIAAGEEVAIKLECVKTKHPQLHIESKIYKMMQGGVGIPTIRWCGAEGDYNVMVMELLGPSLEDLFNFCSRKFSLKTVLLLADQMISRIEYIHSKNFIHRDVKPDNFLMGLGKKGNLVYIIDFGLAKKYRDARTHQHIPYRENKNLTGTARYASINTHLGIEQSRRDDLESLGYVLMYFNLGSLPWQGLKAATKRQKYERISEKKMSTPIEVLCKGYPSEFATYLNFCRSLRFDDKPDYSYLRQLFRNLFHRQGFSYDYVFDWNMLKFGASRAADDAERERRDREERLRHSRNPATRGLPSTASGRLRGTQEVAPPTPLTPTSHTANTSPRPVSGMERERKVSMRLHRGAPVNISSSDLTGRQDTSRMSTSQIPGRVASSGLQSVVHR
# [5] = molecular target: Glycogen synthase kinase-3 beta (Homo sapiens) (UniProt P49841)
# Sequence of Glycogen synthase kinase-3 beta (Homo sapiens) (P49841 whole entry, looked up): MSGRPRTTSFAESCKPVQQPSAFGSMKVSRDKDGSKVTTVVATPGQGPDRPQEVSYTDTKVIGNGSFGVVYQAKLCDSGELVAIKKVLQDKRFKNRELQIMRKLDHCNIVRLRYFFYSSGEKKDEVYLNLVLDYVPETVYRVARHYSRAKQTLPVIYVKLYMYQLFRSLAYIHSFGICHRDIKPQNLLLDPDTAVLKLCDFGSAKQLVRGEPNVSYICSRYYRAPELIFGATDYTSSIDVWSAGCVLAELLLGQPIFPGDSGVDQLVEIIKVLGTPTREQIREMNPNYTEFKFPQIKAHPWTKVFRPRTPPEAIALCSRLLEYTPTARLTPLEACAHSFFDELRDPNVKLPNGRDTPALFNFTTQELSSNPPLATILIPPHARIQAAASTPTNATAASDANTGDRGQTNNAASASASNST
# [6] = molecular target: Mitogen-activated protein kinase 1 (Homo sapiens) (UniProt P28482)
# Sequence of Mitogen-activated protein kinase 1 (Homo sapiens) (P28482 whole entry): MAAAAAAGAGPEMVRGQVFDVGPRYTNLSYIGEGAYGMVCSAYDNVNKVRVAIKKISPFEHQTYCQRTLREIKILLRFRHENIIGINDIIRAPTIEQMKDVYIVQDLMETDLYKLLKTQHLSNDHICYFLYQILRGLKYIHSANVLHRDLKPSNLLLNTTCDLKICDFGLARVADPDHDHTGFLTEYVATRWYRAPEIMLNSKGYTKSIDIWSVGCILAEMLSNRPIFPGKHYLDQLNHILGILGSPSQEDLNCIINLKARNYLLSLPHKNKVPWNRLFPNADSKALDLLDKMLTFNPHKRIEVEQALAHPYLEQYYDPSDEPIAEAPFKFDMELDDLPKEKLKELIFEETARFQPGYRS
# [7] = molecular target: T1, Aurora kinase A (Homo sapiens) (UniProt O14965)
# T1 sequence (whole entry): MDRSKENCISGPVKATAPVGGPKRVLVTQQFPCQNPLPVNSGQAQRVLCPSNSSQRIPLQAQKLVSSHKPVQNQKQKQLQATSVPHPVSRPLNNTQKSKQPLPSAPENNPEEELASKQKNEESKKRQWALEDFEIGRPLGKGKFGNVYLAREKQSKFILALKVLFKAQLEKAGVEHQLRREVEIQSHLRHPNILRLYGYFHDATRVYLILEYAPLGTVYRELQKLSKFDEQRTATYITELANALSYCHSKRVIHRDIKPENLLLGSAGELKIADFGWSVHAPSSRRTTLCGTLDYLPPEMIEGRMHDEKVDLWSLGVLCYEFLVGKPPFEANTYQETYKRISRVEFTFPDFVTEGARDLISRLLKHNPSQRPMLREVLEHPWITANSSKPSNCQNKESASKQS
# [8] = molecular target: T2, Transcription intermediary factor 1-alpha (Homo sapiens) (UniProt O15164)
# T2 sequence (whole entry): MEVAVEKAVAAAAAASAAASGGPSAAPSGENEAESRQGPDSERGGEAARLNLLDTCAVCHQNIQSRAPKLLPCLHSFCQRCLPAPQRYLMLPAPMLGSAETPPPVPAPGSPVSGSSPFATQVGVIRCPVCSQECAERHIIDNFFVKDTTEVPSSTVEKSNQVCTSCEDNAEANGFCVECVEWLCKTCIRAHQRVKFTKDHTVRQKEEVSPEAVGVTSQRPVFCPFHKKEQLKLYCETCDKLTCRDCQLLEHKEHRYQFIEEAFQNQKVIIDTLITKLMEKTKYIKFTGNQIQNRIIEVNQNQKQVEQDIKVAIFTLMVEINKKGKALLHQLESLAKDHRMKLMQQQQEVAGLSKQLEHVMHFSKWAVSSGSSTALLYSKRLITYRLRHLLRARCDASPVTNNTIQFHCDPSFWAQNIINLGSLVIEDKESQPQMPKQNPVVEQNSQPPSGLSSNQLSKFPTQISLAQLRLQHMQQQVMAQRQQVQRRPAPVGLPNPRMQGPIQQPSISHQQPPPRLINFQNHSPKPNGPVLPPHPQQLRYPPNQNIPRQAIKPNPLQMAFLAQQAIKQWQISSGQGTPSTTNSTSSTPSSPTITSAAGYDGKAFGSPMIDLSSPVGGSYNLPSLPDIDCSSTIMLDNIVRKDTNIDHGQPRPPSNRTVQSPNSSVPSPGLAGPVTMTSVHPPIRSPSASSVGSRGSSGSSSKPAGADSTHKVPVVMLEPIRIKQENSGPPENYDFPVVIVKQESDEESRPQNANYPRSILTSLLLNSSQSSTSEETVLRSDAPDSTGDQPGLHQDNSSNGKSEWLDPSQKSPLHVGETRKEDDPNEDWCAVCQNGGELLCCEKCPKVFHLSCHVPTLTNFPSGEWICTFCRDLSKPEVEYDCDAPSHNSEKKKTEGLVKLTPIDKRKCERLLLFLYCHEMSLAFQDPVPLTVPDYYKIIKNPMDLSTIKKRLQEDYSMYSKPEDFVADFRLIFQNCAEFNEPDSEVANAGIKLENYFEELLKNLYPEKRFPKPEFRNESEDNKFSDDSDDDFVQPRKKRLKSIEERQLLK
# Sequence of Tyrosine-protein kinase ABL1 (Homo sapiens) (P00519 whole entry): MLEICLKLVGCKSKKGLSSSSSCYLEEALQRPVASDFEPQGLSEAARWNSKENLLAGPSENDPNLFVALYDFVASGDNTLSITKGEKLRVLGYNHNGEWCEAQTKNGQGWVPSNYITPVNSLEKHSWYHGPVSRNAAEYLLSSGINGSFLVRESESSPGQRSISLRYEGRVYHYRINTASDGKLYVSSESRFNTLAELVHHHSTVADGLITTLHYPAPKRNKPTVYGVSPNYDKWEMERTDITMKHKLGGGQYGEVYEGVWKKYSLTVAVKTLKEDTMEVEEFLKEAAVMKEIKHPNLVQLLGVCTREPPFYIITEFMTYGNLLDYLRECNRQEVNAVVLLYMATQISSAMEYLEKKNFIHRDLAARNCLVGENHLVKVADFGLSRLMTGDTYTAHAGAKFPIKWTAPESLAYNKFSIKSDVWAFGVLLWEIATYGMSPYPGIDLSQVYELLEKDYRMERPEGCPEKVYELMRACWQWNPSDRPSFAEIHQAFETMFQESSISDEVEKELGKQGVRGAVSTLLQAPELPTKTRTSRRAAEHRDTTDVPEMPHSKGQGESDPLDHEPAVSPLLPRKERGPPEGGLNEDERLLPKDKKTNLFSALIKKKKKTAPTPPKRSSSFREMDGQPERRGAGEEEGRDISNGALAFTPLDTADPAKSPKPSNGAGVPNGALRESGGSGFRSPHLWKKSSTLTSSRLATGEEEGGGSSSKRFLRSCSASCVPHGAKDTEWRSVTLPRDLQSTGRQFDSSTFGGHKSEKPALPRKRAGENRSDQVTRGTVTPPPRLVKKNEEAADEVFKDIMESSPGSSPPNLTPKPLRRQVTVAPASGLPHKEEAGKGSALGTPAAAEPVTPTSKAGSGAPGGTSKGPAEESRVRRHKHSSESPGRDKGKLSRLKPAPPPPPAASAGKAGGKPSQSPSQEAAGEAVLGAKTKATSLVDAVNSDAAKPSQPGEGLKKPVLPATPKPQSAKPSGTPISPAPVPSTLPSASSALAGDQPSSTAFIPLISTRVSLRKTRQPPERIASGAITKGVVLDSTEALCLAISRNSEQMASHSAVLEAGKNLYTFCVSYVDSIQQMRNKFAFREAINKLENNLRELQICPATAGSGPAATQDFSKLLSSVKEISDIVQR
smiles,measurement,setting,value
Cc1ccc([N+](=O)[O-])cc1S(=O)(=O)N(C)C,ΔTm,[1],0.7 °C
same,ΔTm,[2],-1.98 °C
same,ΔTm,[3],0.09 °C
same,ΔTm,[4],-0.33 °C
same,ΔTm,[5],-0.61 °C
same,ΔTm,[6],0.1 °C
same,ΔTm,[7],-2.12 °C
same,ΔTm,[8],-0.39 °C
COc1ccc(OC)c(-c2nnc3n2N=C(c2ccc(OC)c(OC)c2)CS3)c1,ΔTm,[1],0.21 °C
same,ΔTm,[2],2.23 °C
same,ΔTm,[3],-0.04 °C
same,ΔTm,[4],-0.07 °C
same,ΔTm,[5],-1.12 °C
same,ΔTm,[6],0.55 °C
same,ΔTm,[7],-1.28 °C
same,ΔTm,[8],1.86 °C
O=C(NCC(=O)N1CCCCC1)Nc1ccc2nnsc2c1,ΔTm,[1],0.46 °C
same,ΔTm,[2],-0.58 °C
same,ΔTm,[3],0.28 °C
same,ΔTm,[4],0.06 °C
same,ΔTm,[5],0.23 °C
same,ΔTm,[6],-0.52 °C
same,ΔTm,[7],-0.71 °C
same,ΔTm,[8],0.08 °C
Cc1cc(Cl)cc(-c2c3sc(CN4C(=O)C5C(C4=O)C5(C)C)cc3nn2C)c1OC1CCNCC1 (centres undefined),ΔTm,[1],0.34 °C
same,ΔTm,[2],-5.5 °C
same,ΔTm,[3],0.13 °C
same,ΔTm,[4],-0.45 °C
same,ΔTm,[5],-0.24 °C
same,ΔTm,[6],-0.05 °C
same,ΔTm,[7],-2.64 °C
same,ΔTm,[8],-1.23 °C
Cc1ccc2[nH]c(-n3nc(C)c(Cc4ccccc4)c3O)nc2c1,ΔTm,[1],0.97 °C
same,ΔTm,[2],-3.32 °C
same,ΔTm,[3],0.2 °C
same,ΔTm,[4],0.73 °C
same,ΔTm,[5],0.42 °C
same,ΔTm,[6],0.56 °C
same,ΔTm,[7],-1.88 °C
same,ΔTm,[8],-0.69 °C
COc1ccc(/C=C/C(=O)NO)c(-c2ccc(-c3ccccc3)cc2)c1,ΔTm,[1],-1.93 °C
same,ΔTm,[2],2.27 °C
same,ΔTm,[3],0.43 °C
same,ΔTm,[4],-0.46 °C
same,ΔTm,[5],3.08 °C
same,ΔTm,[6],-9.33 °C
same,ΔTm,[7],2.77 °C
same,ΔTm,[8],3.31 °C
CC[C@H](C)[C@H](NC(C)=O)C(=O)N[C@@H](CCC(=O)O)C(=O)N[C@H](C(=O)N[C@H](C=O)CC(=O)O)[C@@H](C)O (Ac-IETD-aldehyde),ΔTm,[1],0.22 °C
same,ΔTm,[2],-2.51 °C
same,ΔTm,[3],-0.65 °C
same,ΔTm,[4],0.05 °C
same,ΔTm,[5],-1.72 °C
same,ΔTm,[6],-0.3 °C
same,ΔTm,[7],-1.5 °C
same,ΔTm,[8],-1.13 °C
N#Cc1ccc(Nc2cnccc2SCc2ccccc2C(=O)O)c2ccccc12,ΔTm,[1],0.28 °C
same,ΔTm,[2],1.65 °C
same,ΔTm,[3],0.57 °C
same,ΔTm,[4],-0.12 °C
same,ΔTm,[5],0 °C
same,ΔTm,[6],0.32 °C
same,ΔTm,[7],-0.47 °C
same,ΔTm,[8],1.31 °C
Cc1cc(C(=O)CN2CCCCC2)c(C)n1-c1ccc(Cl)cc1,ΔTm,[1],-0.03 °C
same,ΔTm,[2],-2.43 °C
same,ΔTm,[3],0.02 °C
same,ΔTm,[4],-0.16 °C
same,ΔTm,[5],-0.07 °C
same,ΔTm,[6],0.08 °C
same,ΔTm,[7],-1.42 °C
same,ΔTm,[8],-0.41 °C
COC(=O)CC[C@H](NC(=O)[C@H](C)NC(=O)OCc1ccccc1)C(=O)N[C@H](C(=O)N[C@@H](CC(=O)OC)C(=O)CF)C(C)C (Cbz-AE(OMe)VD(OMe)-CH2F),ΔTm,[1],0.32 °C
same,ΔTm,[2],-1.14 °C
same,ΔTm,[3],-0.09 °C
same,ΔTm,[4],-0.04 °C
same,ΔTm,[5],-0.78 °C
same,ΔTm,[6],-0.86 °C
same,ΔTm,[7],-1.1 °C
same,ΔTm,[8],-1.06 °C
Cc1c(F)c(N)cc(C(=O)Nc2cc(-n3cc(C(=O)NCCCN4CCOCC4)nn3)ccc2N2CCN(C)CC2)c1Cl,ΔTm,[1],0.14 °C
same,ΔTm,[2],-3.1 °C
same,ΔTm,[3],0.07 °C
same,ΔTm,[4],0.04 °C
same,ΔTm,[5],-0.82 °C
same,ΔTm,[6],0.14 °C
same,ΔTm,[7],-2.25 °C
same,ΔTm,[8],-0.56 °C
C[C@H]1CCCN1Cc1nc2cc(NC(=O)c3ccc4c(cnn4C)c3)ccc2[nH]1,ΔTm,[1],2.18 °C
same,ΔTm,[2],-0.92 °C
same,ΔTm,[3],0.64 °C
same,ΔTm,[4],0.92 °C
same,ΔTm,[5],-0.87 °C
same,ΔTm,[6],0.27 °C
same,ΔTm,[7],-0.14 °C
same,ΔTm,[8],-0.88 °C
CC(C)(C)OC(=O)N1CCN(C(=O)n2cc(-c3ccc(OC(F)(F)F)cc3)nn2)C(Cc2ccccc2)C1 (centres undefined),ΔTm,[1],0.06 °C
same,ΔTm,[2],-0.12 °C
same,ΔTm,[3],0.53 °C
same,ΔTm,[4],-0.73 °C
same,ΔTm,[5],-0.69 °C
same,ΔTm,[6],-0.4 °C
same,ΔTm,[7],-1.5 °C
same,ΔTm,[8],-0.53 °C
O=C(CCCCCCNC(=O)c1cnc(N(c2ccccc2)c2ccccc2Cl)nc1)NO,ΔTm,[1],0.43 °C
same,ΔTm,[2],-2.47 °C
same,ΔTm,[3],0.09 °C
same,ΔTm,[4],0.15 °C
same,ΔTm,[5],-0.06 °C
same,ΔTm,[6],-0.04 °C
same,ΔTm,[7],-0.63 °C
same,ΔTm,[8],-0.75 °C
CS(=O)(=O)c1ccc(-c2nnc(C=Cc3nnc(-c4ccc(C#N)cc4)o3)n2-c2ccccc2Cl)nc1,ΔTm,[1],0.4 °C
same,ΔTm,[2],-3.09 °C
same,ΔTm,[3],0.99 °C
same,ΔTm,[4],-0.25 °C
same,ΔTm,[5],-0.77 °C
same,ΔTm,[6],-0.27 °C
same,ΔTm,[7],-1.63 °C
same,ΔTm,[8],0.34 °C
O=C(c1cc(O)c(O)c([N+](=O)[O-])c1)c1ccccc1F,ΔTm,[1],0.42 °C
same,ΔTm,[2],-1.18 °C
same,ΔTm,[3],0.1 °C
same,ΔTm,[4],0.37 °C
same,ΔTm,[5],0.05 °C
same,ΔTm,[6],0.25 °C
same,ΔTm,[7],-1.23 °C
same,ΔTm,[8],0.61 °C
CC(C)[C@@H]1C(=O)N(S(C)(=O)=O)[C@@H]2CCN(C(=O)/C=C/CN3CCCCC3)[C@H]21,ΔTm,[1],0.18 °C
same,ΔTm,[2],-2.34 °C
same,ΔTm,[3],0.22 °C
same,ΔTm,[4],0.11 °C
same,ΔTm,[5],-1.7 °C
same,ΔTm,[6],0.03 °C
same,ΔTm,[7],-0.54 °C
same,ΔTm,[8],-1.12 °C
O=c1[nH]c(Oc2cnn(Cc3ccccc3)c2)nc2cnccc12,ΔTm,[1],0.64 °C
same,ΔTm,[2],-2.42 °C
same,ΔTm,[3],0.14 °C
same,ΔTm,[4],-0.09 °C
same,ΔTm,[5],0.35 °C
same,ΔTm,[6],0.33 °C
same,ΔTm,[7],-1.07 °C
same,ΔTm,[8],0.34 °C
CC(C)c1cc(C(=O)N2CC[C@@H](NC(=O)C3CC3)C2)[nH]n1,ΔTm,[1],0.79 °C
same,ΔTm,[2],-3.2 °C
same,ΔTm,[3],0.06 °C
same,ΔTm,[4],-0.08 °C
same,ΔTm,[5],-0.75 °C
same,ΔTm,[6],0.08 °C
same,ΔTm,[7],-2.47 °C
same,ΔTm,[8],1.07 °C
O=C(NC[C@H](O)CN1CCc2ccccc2C1)c1cc(NC2COC2)ncn1,ΔTm,[1],0.58 °C
same,ΔTm,[2],-1.3 °C
same,ΔTm,[3],0.75 °C
same,ΔTm,[4],0.5 °C
same,ΔTm,[5],-0.25 °C
same,ΔTm,[6],0.04 °C
same,ΔTm,[7],-0.01 °C
same,ΔTm,[8],-0.84 °C
CCn1nc(C2CC2)cc1Nc1nc(C(=O)NC)nc2[nH]c3cc(-c4c(C)noc4C)c(OC)cc3c12,ΔTm,[1],0.56 °C
same,ΔTm,[2],8.71 °C
same,ΔTm,[3],-0.11 °C
same,ΔTm,[4],-0.18 °C
same,ΔTm,[5],-1.43 °C
same,ΔTm,[6],0.23 °C
same,ΔTm,[7],-2.42 °C
same,ΔTm,[8],0 °C
COC(=O)C1=C(C(=O)OC)[C@@]2([C@@H](Cc3ccc(C)cc3)Nc3ccccc3)C=C[C@@H]1O2,ΔTm,[1],0.44 °C
same,ΔTm,[2],-0.64 °C
same,ΔTm,[3],0.54 °C
same,ΔTm,[4],-0.66 °C
same,ΔTm,[5],-1.68 °C
same,ΔTm,[6],-0.27 °C
same,ΔTm,[7],-2.34 °C
same,ΔTm,[8],1.28 °C
O=CC1CCCN1C(=O)C1CCCN1C(=O)OCc1ccccc1 (stereo not drawn) (Cbz-Pro-Pro-aldehyde; configuration not given here),ΔTm,[1],0.3 °C
same,ΔTm,[2],-1.06 °C
same,ΔTm,[3],-0.15 °C
same,ΔTm,[4],0.22 °C
same,ΔTm,[5],-0.2 °C
same,ΔTm,[6],0.12 °C
same,ΔTm,[7],-0.83 °C
same,ΔTm,[8],-0.47 °C
